B1: 5253780_5253900_1103_CDS_ENSG00000029725_ENST00000262477|human|control|control (ssRNA)
RNA: GGGAGUUCUACAGUCCGACGAUCAACUUGUCGGAGCUGUUCUGAAGUUAGCACAAUCUCCAUUCGCUGCAUGUCUCUCAUCAGUAAACGCUGAGAUUCCAGAAACUGGUCAUUGGCCUUCUGCCACGUAUGUUUUAACUGGUUCAACAGAGGAUUGAGCAUCA
B2: chr22:32879901:32879902:+_ENSG00000100225_ENST00000397426|hu_mus|hu_hu_hu_mus_False|48_98 (ssRNA)
RNA: GGGAGUUCUACAGUCCGACGAUCCUCUUCCAUACUCGCAUUAUCUUGAAUUGACUCAGCUUCAACAUUUUGACUAGGCCCUUCCAUACUGUCGUCAGUCCAGGCAUCAAAUGGGGUGGCCUGUCCUUGGGAUGAAUCAGUCCCCAACAGAGGAUUGAGCAUCA
B3: chr17:56552419:56552420:-_ENSMUSG00000013236_ENSMUST00000086828|mus_mus|mus_mus_mus_hu_False|78_88 (ssRNA)
RNA: GGGAGUUCUACAGUCCGACGAUCAAAAAAUACACUAUUUAAAAAAAAAAGAAAAAAAGAAAAAGAAGUUACACUGAGAGUUUUAAAAGAAAGCUGGAUUCUGGUCCCAGCCCAGUGUCCCCAGGCUGCAGAGCGGGGAGGAGCCAACAGAGGAUUGAGCAUCA
B4: chr17:56552419:56552420:-_ENSMUSG00000013236_ENSMUST00000086828|mus_mus|mus_mus_mus_hu_False|58_78 (ssRNA)
RNA: B3 RNA with A48U, A49G, G50A, A53U, A54G, A55U, A56C, G77C, G79C, U81A
B5: chr17:56552419:56552420:-_ENSMUSG00000013236_ENSMUST00000086828|mus_mus|mus_mus_mus_hu_False|1_78 (ssRNA)
RNA: B3 RNA with A48U, A49G, G50A, A53U, A54G, A55U, A56C, A138C, G139A, C143G
B6: chr17:56552419:56552420:-_ENSMUSG00000013236_ENSMUST00000086828|mus_mus|mus_mus_mus_hu_False|78_98 (ssRNA)
RNA: B3 RNA with U38A, U39A, A48U, A49G, G50A, A53U, A54G, A55U, A56C

Residue numbers refer to the chain shown, from its start. The full ranking holds about 24,000 sequences; the median of “enrichment r” is about 0.99, and the highest 2% start at about 3.7. For the sample, the highest values were picked, then their nearest neighbours and some sequences at random.

The target of the assay is T1, UNK ZnF1-3 (human, UniProt Q9C0B0 31-174).
T1 sequence: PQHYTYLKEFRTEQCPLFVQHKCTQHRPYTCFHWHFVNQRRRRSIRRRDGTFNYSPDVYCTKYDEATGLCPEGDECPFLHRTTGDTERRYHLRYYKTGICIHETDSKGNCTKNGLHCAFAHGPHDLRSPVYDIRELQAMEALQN
As to the kind of experiment: nsRBNS (natural sequence RNA bind-n-seq); RBNS binding buffer (assumed for nsRBNS): 25 mM Tris pH 7.5, 150 mM KCl, 3 mM MgCl2, 0.01% Triton X-100, 500 ug/ml BSA, 20 U/ml SUPERase-In, 4 C; UNK is unkempt and MSI1 is Musashi-1; names of the RNAs are library labels; protein concentration not given here; high values mean tight binding.
Turning to B1, the binding signal was 0.594 enrichment R.

With B2, the binding signal turned out to be 0.919 enrichment R.

In the case of B3, the binding signal was 12.6 enrichment R.

Take B4: the binding signal came to 8.52 enrichment R.

With B5, the binding signal was determined as 3.68 enrichment R.

B6 displayed a binding signal of 8.48 enrichment R.

Values taken from PMC12136788.
